Source: PubChem BioAssay (NCATS)
Records with an inconclusive call do not appear. Activity calls are given as the source filed them. Unless noted, calls follow the shape of the full dose curve.

Tests used:
[1] = qHTS for Inhibitors of the Functional Ribonucleoprotein Complex (vRNP) of Lassa (LASV) Arenavirus: LASV Primary Screen - GLuc reporter signal (AID 1347082; calls by dose curve; tested in HEK293 reporter line; also: nearly all actives have a fitted effect of over 60% in size; also: potency is read from the fitted curve at half-maximal effect)
[2] = qHTS for Inhibitors of the Functional Ribonucleoprotein Complex (vRNP) of Lassa (LASV) Arenavirus: Viability assay - alamar blue signal for LASV Primary Screen (AID 1347083; calls by dose curve; tested in HEK293 reporter line; also: nearly all actives have a fitted effect of over 80% in size; also: potency is read from the fitted curve at half-maximal effect)
[3] = qHTS for Inhibitors of the Functional Ribonucleoprotein Complex (vRNP) of Lymphocytic Choriomeningitis Arenaviruses (LCMV): Viability assay - alamar blue signal for LCMV Primary Screen (AID 1347085; calls by dose curve; tested in HEK293 reporter line; also: nearly all actives have a fitted effect of over 80% in size; also: potency is read from the fitted curve at half-maximal effect)
[4] = molecular target: Nucleoprotein (Lymphocytic choriomeningitis virus (strain Armstrong)) (UniProt P09992); assay: qHTS for Inhibitors of the Functional Ribonucleoprotein Complex (vRNP) of Lymphocytic Choriomeningitis Arenaviruses (LCMV): LCMV Primary Screen - GLuc reporter signal (AID 1347086); also: nearly all actives have a fitted effect of over 70% in size; also: potency is read from the fitted curve at half-maximal effect
[5] = Primary qHTS to identify inhibitors of SARS-CoV-2 cell entry (AID 1645846); conditions: activity change, negative = inhibition: at 57.1 µM (top of the series) unless noted; also: nearly all actives have a fitted effect of over 45% in size; also: potency is read from the fitted curve at half-maximal effect
How it was run: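 HEK293-ACE2 (Expi293F, stable hACE2), 1500 cells/well, o/n 37C; cpd 23 nL pin, 1 h; MLV-PP w/ SARS-CoV-2-S (Wuhan-Hu-1, Δ19 C-term); 48 h 37C; Bright-Glo luminescence; normalized vs S-PP and bald PP.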

[6] = molecular target: Cytochrome P450 3A4 (Homo sapiens) (UniProt P08684); assay: qHTS Assay for Activators of Cytochrome P450 3A4 (AID 885; active = well fitted curve in the direction sought with a large enough effect; an effect the other way counts as inactive or inconclusive; also: nearly all actives have a fitted effect of over 65% in size)
How it was run: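 Luminescent readout of luciferin formed from 25 uM Luciferin-PPXE (KM level) by 20 nM CYP3A4 in 200 mM KPO4, with 60 min NADPH-driven reaction at room temperature after 10 min compound exposure. Ketoconazole (57 uM) defined 100% inhibition.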

[7] = molecular target: Alpha-galactosidase (Coffea arabica) (UniProt Q42656); assay: Counterscreen for Glucocerebrosidase Inhibitors: qHTS Assay for Coffee Bean alpha-Galactosidase at pH 4.5 (AID 957; active = well fitted curve in the direction sought with a large enough effect; an effect the other way counts as inactive or inconclusive)
How it was run: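 Quantitative HTS of compounds (0.7 nM to 77 uM) against coffee bean alpha-galactosidase at pH 4.5, measuring 4-methylumbelliferone fluorescence released from 80 uM substrate.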

[8] = MultiTox-Fluor Cytotoxicity Assay - LYMP1-003 - Dead Cells (AID 961; active = well fitted curve in the direction sought with a large enough effect; an effect the other way counts as inactive or inconclusive; also: potency is read from the fitted curve at half-maximal effect; nearly all actives have a fitted effect of over 70% in size)
How it was run: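 Dead-cell protease release, detected as bis-AAF-R110 fluorescence at 485/520 nm, was measured in LYMP1-003 cells after 16 h compound treatment at 37 C. AC50 values came from Hill-modeled qHTS curves normalized to DMSO (0%) and 15 uM tetraoctylammonium bromide (100%).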

[9] = Cell Viability - LYMP1-003 - Assay at 40 hr (AID 964; active = well fitted curve in the direction sought with a large enough effect; an effect the other way counts as inactive or inconclusive; also: potency is read from the fitted curve at half-maximal effect; nearly all actives have a fitted effect of over 60% in size)
How it was run: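 Acute toxicity is scored as a concentration-dependent loss of intracellular ATP in LYMP1-003 cells (2500/well, complete medium) after 40 hr at 37 C, measured by CellTiter-Glo luminescence; AC50 values derive from standard Hill modelling.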

[10] = Cell Viability - LYMP2-010 (AID 981; active = well fitted curve in the direction sought with a large enough effect; an effect the other way counts as inactive or inconclusive;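 also: potency is read from the fitted curve at half-maximal effect; cells exposed to compound for 24 hours at 37 °C; nearly all actives have a fitted effect of over 55% in size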)
How it was run: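 This 24 hr viability screen uses LYMP2-010 lymphoblastoid cells, quantifies ATP via luciferase luminescence, and derives AC50 from Hill fits of qHTS concentration-response data.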

[11] = molecular target: Alpha-galactosidase (Coffea arabica) (UniProt Q42656); assay: Counterscreen for Glucocerebrosidase Inhibitors: qHTS Assay for Coffee Bean alpha-Galactosidase at pH 5.9 (AID 998; active = well fitted curve in the direction sought with a large enough effect; an effect the other way counts as inactive or inconclusive)
How it was run: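 In 50 mM citric acid pH 5.9 with 0.005% Tween-20, coffee bean enzyme hydrolyses 80 uM 4-MU alpha-D-galactopyranoside over 20 min at RT. Activity is normalized to controls; AC50 comes from Hill-modelled concentration-response data.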

[12] = Validation screen for inhibitors of Lassa infection (AID 463096)
[13] = molecular target: M-phase phosphoprotein 8 (Homo sapiens) (UniProt Q99549); assay: qHTS Validation Assay for Inhibitors for MPP8 Chromodomain Interactions with Methylated Histone Tails (AID 488949; active = well fitted curve in the direction sought with a large enough effect; an effect the other way counts as inactive or inconclusive; also: potency is read from the fitted curve at half-maximal effect; nearly all actives have a fitted effect of over 55% in size)
How it was run: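 AlphaScreen read-out: streptavidin donor and nickel chelate acceptor beads (final 10 ug/mL), 30 min in the dark at RT. Complex of 50 nM MPP8 and 50 nM b-H3(1-18)K9me3 peptide had been exposed to compounds for 30 min beforehand.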

[14] = molecular target: Peroxisome proliferator-activated receptor delta (Homo sapiens) (UniProt Q03181); assay: qHTS assay for small molecule agonists of peroxisome proliferator-activated receptor delta signaling (AID 588534)
How it was run: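 EC50 and efficacy values derive from Hill fits of a concentration series in a beta-lactamase reporter cell assay. Exposure is 18 hrs at 37 C, with CCF4 fluorescence as the readout.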

[15] = qHTS assay for small molecule agonists of the antioxidant response element (ARE) signaling pathway (AID 651741; active = well fitted activation curve with a large enough effect in the signal ratio; the % refers to the signal ratio; also: potency is read from the fitted curve at half-maximal effect)
How it was run: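 Beta-lactamase reporter expression driven by the antioxidant response element in HepG2 cells was detected by fluorescence with LiveBLAzer B/G FRET substrate (2 h, room temperature) following 16 h compound treatment at 37 C.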

[16] = molecular target: Nuclear receptor ROR-gamma (Homo sapiens) (UniProt P51449); assay: qHTS assay for small molecule antagonists of the retinoid-related orphan receptor gamma (ROR-gamma) signaling pathway (AID 651802; active = well fitted curve in the direction sought with a large enough effect; an effect the other way counts as inactive or inconclusive; also: potency is read from the fitted curve at half-maximal effect; nearly all actives have a fitted effect of over 60% in size)
How it was run: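 Doxycycline-induced reporter activity in engineered CHO cells (TET-inducible ROR, RORE-LUC) was measured by luminescence after 16hr compound exposure at 37C.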

[17] = molecular target: Nuclear receptor subfamily 1 group I member 3 (Homo sapiens) (UniProt Q14994); assay: Primary qHTS for antagonist of constitutive androstane receptor (CAR) against the NCATS DSHEA and TCM libraries (AID 1794836; active = well fitted curve in the direction sought with a large enough effect; an effect the other way counts as inactive or inconclusive)
How it was run: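 HepG2 cells stably carrying hCAR and a CYP2B6 luciferase reporter (2,500 cells/well) attached for 5 h, then received compounds with 48 uM CITCO for 24 h at 37C. ONE-Glo luminescence read antagonism; CellTiter-Fluor (405/540 nm) gave viability.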

[18] = KB-8-5-11 P-gp reporter qHTS against the NCATS DSHEA and TCM libraries (AID 1919977; active = well fitted curve in the direction sought with a large enough effect; an effect the other way counts as inactive or inconclusive)
How it was run: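 CellTiter-Glo luminescence after ~72 h exposure at 37C gave viability of KB-8-5-11 cells, the P-gp-overexpressing subline. Substances were titrated; colchicine was omitted from assay medium.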

[19] = Inducers of the Endoplasmic Reticulum Stress Response (ERSR) in human glioma: Validation (AID 504836; active = well fitted curve in the direction sought with a large enough effect; an effect the other way counts as inactive or inconclusive)
How it was run: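 Stably transfected U87-MG human glioma cells carrying a GRP78-based luminescent sensor were seeded at 1000 cells/well, pin-dosed with compounds and incubated 16 h. Luciferase reagent was then added, and end-point luminescence was read after 10 min at room temperature.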

Alpha-galactosidase (Coffea arabica), sequence (Q42656 whole entry, looked up): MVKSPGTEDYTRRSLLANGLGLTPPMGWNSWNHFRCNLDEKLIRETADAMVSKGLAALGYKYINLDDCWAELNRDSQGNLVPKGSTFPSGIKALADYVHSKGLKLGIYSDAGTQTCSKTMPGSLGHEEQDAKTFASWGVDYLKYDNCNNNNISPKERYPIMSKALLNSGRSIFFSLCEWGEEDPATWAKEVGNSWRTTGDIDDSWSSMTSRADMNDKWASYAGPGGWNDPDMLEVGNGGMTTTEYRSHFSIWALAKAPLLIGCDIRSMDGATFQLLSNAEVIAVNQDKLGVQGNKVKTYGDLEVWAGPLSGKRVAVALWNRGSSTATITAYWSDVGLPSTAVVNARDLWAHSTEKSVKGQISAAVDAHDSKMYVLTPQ
Nucleoprotein (Lymphocytic choriomeningitis virus (strain Armstrong)), sequence (P09992 whole entry, looked up): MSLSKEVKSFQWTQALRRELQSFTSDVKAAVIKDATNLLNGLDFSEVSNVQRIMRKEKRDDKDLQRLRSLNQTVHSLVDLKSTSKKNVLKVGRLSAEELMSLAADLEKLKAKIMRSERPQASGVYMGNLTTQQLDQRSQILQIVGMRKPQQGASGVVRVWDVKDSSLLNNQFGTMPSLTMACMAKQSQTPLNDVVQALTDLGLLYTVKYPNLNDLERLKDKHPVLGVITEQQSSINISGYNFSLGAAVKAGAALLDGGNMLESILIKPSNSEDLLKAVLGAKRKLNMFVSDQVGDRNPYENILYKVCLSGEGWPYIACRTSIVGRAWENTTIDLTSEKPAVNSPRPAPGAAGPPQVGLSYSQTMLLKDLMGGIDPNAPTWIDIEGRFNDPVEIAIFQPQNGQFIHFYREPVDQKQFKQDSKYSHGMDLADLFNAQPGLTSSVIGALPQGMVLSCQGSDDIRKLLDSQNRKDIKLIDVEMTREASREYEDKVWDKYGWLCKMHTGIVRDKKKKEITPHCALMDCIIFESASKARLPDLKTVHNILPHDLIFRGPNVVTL
Nuclear receptor subfamily 1 group I member 3 (Homo sapiens), sequence (Q14994 whole entry, looked up): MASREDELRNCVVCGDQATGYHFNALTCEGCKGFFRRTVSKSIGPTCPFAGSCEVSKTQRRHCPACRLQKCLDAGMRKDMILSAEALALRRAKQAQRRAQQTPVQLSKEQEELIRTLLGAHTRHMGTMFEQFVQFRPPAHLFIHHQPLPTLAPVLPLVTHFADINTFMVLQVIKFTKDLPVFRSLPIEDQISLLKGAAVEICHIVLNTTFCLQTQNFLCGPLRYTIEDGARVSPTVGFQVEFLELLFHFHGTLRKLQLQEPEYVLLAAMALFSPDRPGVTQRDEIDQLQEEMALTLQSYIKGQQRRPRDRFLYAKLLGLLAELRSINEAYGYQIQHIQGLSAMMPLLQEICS
Peroxisome proliferator-activated receptor delta (Homo sapiens), sequence (Q03181 whole entry, looked up): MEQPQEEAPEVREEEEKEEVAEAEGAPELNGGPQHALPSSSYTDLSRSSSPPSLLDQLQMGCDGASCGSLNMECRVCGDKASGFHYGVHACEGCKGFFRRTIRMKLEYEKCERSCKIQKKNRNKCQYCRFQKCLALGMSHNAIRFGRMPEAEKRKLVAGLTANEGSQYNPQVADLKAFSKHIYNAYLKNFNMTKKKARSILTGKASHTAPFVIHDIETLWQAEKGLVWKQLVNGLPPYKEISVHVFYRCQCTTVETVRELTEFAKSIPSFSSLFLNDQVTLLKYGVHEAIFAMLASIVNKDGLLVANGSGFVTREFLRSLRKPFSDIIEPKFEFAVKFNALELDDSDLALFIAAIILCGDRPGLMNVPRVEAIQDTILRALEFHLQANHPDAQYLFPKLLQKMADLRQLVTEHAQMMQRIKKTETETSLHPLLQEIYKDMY
Cytochrome P450 3A4 (Homo sapiens), sequence (P08684 whole entry, looked up): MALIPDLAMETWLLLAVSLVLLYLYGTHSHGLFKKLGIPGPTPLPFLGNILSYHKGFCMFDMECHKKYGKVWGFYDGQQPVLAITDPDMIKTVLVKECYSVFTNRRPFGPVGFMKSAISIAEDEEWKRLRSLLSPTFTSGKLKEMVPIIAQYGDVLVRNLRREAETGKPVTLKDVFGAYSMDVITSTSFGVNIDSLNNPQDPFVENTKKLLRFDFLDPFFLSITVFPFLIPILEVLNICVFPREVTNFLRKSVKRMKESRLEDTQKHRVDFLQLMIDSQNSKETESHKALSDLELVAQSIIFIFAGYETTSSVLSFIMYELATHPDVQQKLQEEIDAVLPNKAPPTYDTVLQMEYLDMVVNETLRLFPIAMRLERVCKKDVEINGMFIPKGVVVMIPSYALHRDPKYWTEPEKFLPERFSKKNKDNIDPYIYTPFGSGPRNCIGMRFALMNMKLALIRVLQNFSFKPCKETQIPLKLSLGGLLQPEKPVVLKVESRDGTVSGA
Nuclear receptor ROR-gamma (Homo sapiens), sequence (P51449 whole entry, looked up): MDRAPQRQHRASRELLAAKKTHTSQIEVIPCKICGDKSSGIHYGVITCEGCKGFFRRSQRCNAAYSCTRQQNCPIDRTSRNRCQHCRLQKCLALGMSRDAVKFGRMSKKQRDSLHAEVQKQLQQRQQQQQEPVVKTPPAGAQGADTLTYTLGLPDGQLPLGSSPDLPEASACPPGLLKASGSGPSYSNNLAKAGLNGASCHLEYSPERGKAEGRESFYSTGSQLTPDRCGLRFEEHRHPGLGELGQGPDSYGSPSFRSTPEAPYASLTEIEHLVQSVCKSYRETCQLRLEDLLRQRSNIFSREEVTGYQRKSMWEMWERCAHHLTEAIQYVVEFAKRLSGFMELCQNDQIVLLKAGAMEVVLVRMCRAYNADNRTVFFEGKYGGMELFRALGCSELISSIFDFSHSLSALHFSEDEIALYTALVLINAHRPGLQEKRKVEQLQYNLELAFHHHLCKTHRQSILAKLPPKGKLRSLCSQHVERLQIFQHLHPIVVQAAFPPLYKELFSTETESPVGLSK
M-phase phosphoprotein 8 (Homo sapiens), sequence (Q99549 whole entry, looked up): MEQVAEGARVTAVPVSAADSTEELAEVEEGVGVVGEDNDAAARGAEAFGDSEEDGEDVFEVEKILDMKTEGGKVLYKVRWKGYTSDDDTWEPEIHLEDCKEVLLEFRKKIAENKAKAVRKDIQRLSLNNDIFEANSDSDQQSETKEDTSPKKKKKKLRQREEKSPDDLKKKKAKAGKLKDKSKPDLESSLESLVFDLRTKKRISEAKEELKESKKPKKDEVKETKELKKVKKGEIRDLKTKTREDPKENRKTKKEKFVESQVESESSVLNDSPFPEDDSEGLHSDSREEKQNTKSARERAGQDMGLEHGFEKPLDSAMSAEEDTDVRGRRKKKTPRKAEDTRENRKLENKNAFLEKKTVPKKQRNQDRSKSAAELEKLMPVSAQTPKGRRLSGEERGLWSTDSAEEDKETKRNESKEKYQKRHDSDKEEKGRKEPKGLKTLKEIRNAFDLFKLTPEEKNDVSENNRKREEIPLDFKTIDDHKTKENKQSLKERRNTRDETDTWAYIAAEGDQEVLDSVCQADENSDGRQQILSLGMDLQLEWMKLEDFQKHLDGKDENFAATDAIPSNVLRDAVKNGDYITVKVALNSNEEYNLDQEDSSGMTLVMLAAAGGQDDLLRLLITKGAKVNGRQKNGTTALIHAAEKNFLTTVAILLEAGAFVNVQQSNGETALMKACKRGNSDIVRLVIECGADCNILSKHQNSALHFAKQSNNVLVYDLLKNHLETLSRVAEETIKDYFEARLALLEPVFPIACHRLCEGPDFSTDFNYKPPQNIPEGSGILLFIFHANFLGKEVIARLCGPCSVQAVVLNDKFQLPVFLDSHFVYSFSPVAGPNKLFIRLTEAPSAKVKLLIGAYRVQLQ

O=C1c2ccccc2-[n+]2ccc3c([nH]c4ccccc43)c21
active: Potency [1] 4.85 µM | Potency [2] 4.32 µM | Potency [3] 6.11 µM | Potency [4] 3.06 µM | Potency [5] 1.26 µM

Cc1ccc(C(=O)N(CCCN)[C@@H](c2oc3cc(Cl)ccc3c(=O)c2Cc2ccccc2)C(C)C)cc1
inactive: Potency [1] | Potency [2] | Potency [3] | Potency [4]
-98.4%: activity change, negative = inhibition [5]

Cc1csc(-c2nnc(Nc3ccc(Oc4ncccc4-c4ccnc(N)n4)cc3)c3ccccc23)c1
active: Potency [2] 6.85 µM | Potency [3] 19.3 µM | Potency [5] 15.8 µM
inactive: Potency [1] | Potency [4]

Oc1ccccc1O
active: Potency [8] 12.6 µM | Potency [9] 7.94 µM | Potency [10] 20 µM | Potency [13] 79.4 µM | Potency [15] 29.8 µM | Potency [16] 5.96 µM
inactive: Potency [6] | outcome [7] | outcome [11] | Potency [12] | Potency [14] | Potency [1] | Potency [2] | Potency [3] | Potency [4]

Cc1nc(N)ncc1-c1nc(N2CCOCC2)c2sc(C(C)(C)O)cc2n1
active: Potency [1] 1.53 µM | Potency [2] 0.863 µM | Potency [3] 1.09 µM | Potency [4] 1.72 µM | Potency [5] 7.94 µM

C=CC(=O)N1CCc2ccc(-n3c(=O)ccc4cnc5ccc(-c6cnn(C)c6)cc5c43)cc21
active: Potency [5] 3.55 µM
inactive: Potency [1] | Potency [2] | Potency [3] | Potency [4]

O=c1c(-c2ccc(O)cc2)coc2cc(O[C@@H]3O[C@H](CO)[C@H](O)[C@H](O)[C@H]3O)ccc12
inactive: Potency [1] | Potency [2] | Potency [3] | Potency [4] | Potency [17] | outcome [18]

CC(C)C[C@H](NC(=O)[C@@H](NC(=O)c1cccc(-c2ccccc2)n1)[C@@H](C)O)B(O)O
-97.4% [at 27.1 µM]: activity change, negative = inhibition [5]
active: Potency [1] 0.685 µM | Potency [2] 0.544 µM | Potency [3] 1.09 µM | Potency [4] 1.09 µM

CCOc1ccccc1N=Nc1c(C)[nH]n(-c2nc(-c3ccccc3)cs2)c1=O
inactive: Potency [1] | Potency [2] | Potency [3] | Potency [4] | Potency [5]

CCCCCCCCCC=O
inactive: Potency [1] | Potency [2] | Potency [3] | Potency [4] | Potency [17] | outcome [18]

NO
inactive: outcome [7] | outcome [11] | Potency [12] | outcome [19] | Potency [1] | Potency [2] | Potency [3] | Potency [4]

CC1(C)CC(=O)c2c(C(F)(F)F)nn(-c3ccc(C(N)=O)c(NC4CCC(O)CC4)c3)c2C1 (stereo not drawn)
-89.6%: activity change, negative = inhibition [5]
active: Potency [1] 1.09 µM | Potency [2] 0.611 µM | Potency [3] 0.769 µM | Potency [4] 0.273 µM

Oc1cc(O)cc(/C=C/c2ccc(O)c(O)c2)c1
-97.4%: activity change, negative = inhibition [5]
inactive: Potency [12] | outcome [19] | Potency [1] | Potency [2] | Potency [3] | Potency [4]

Cc1nc(C(=O)NCC(=O)O)c(O)c2ccc(Oc3ccccc3)cc12
-9.8%: activity change, negative = inhibition [5]
inactive: Potency [1] | Potency [2] | Potency [3] | Potency [4]

C[C@@]12C[C@@]3(O)O[C@@H](O1)[C@]1(COC(=O)c4ccccc4)[C@@H]3C[C@@]12O[C@@H]1O[C@H](CO)[C@@H](O)[C@H](O)[C@@H]1O
inactive: Potency [1] | Potency [2] | Potency [3] | Potency [4] | Potency [17] | outcome [18]
